# From publication PMC11006913
# Residue numbers refer to the chain shown, from its start.
# Tests used:
# Experiment in all cases: PBM; 200 nM protein, PBS
# Conditions in all cases: dsDNA, one strand shown
# [1] = molecular target: NKX2-5 (Homo sapiens, UniProt P52952 125-210, R139K)
# [2] = molecular target: T1, NKX2-4 (Homo sapiens, UniProt Q9H2Z4 175-261, P217L)
# T1 sequence: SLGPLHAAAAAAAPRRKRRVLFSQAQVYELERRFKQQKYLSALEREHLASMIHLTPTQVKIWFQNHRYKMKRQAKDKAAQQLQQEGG
# [3] = molecular target: T2, NKX2-4 (Homo sapiens, UniProt Q9H2Z4 175-261, T231S)
# T2 sequence: T1 sequence with L43P, T57S
# [4] = molecular target: T3, NKX2-4 (Homo sapiens, UniProt Q9H2Z4 175-261)
# T3 sequence: T1 sequence with L43P
# [5] = molecular target: HOXB6 (Homo sapiens, UniProt P17509 132-218, K202E)
# Chain of HOXB6 (Homo sapiens, UniProt P17509 132-218, K202E) (P17509 132-218 K202E): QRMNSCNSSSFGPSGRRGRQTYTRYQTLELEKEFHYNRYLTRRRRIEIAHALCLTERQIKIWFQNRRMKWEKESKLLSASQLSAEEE
# [6] = molecular target: T4, NKX2-4 (Homo sapiens, UniProt Q9H2Z4 175-261, R246Q)
# T4 sequence: T1 sequence with L43P, R72Q
# [7] = molecular target: NKX3-2 (Homo sapiens, UniProt P78367 192-278, P234S)
# Chain of NKX3-2 (Homo sapiens, UniProt P78367 192-278, P234S) (P78367 192-278 P234S): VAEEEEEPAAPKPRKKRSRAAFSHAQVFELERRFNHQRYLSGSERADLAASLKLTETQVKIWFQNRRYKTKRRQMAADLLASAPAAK
# [8] = molecular target: NKX2-5 (Homo sapiens, UniProt P52952 125-210)
# Chain of NKX2-5 (Homo sapiens, UniProt P52952 125-210) (P52952 125-210): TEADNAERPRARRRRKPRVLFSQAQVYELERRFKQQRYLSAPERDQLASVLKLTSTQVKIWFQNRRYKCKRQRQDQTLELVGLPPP
# [9] = molecular target: HOXB6 (Homo sapiens, UniProt P17509 132-218)
# Chain of HOXB6 (Homo sapiens, UniProt P17509 132-218) (P17509 132-218): as the sequence (P17509 132-218 K202E) above, with E71K counted along it
# [10] = molecular target: NKX3-2 (Homo sapiens, UniProt P78367 192-278)
# Chain of NKX3-2 (Homo sapiens, UniProt P78367 192-278) (P78367 192-278): as the sequence (P78367 192-278 P234S) above, with S43P counted along it
# [11] = molecular target: HOXB4 (Homo sapiens, UniProt P17483 148-234)
# Chain of HOXB4 (Homo sapiens, UniProt P17483 148-234) (P17483 148-234): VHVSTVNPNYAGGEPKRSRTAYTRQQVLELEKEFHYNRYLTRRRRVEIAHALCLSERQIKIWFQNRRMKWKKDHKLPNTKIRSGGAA
# [12] = molecular target: HOXB4 (Homo sapiens, UniProt P17483 148-234, V174I)
# Chain of HOXB4 (Homo sapiens, UniProt P17483 148-234, V174I) (P17483 148-234 V174I): as the sequence (P17483 148-234) above, with V27I counted along it
# [13] = molecular target: T5, NKX2-6 (Homo sapiens, UniProt A6NCS4 118-204, R150C)
# T5 sequence: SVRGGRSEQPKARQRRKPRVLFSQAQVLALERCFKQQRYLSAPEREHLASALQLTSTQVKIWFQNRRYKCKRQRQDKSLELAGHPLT
# [14] = molecular target: T6, NKX2-6 (Homo sapiens, UniProt A6NCS4 118-204)
# T6 sequence: T5 sequence with C33R
# [15] = molecular target: T7, NKX2-6 (Homo sapiens, UniProt A6NCS4 118-204, F151L)
# T7 sequence: T5 sequence with C33R, F34L
# [16] = molecular target: PRRX1 (Homo sapiens, UniProt P54821 80-166, F113S)
# Chain of PRRX1 (P54821 80-166 F113S): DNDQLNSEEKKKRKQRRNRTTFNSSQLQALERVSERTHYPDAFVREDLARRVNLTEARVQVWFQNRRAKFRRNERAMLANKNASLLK
# [17] = molecular target: HOXA2 (Homo sapiens, UniProt O43364 129-215, R185T)
# Chain of HOXA2 (Homo sapiens, UniProt O43364 129-215, R185T) (O43364 129-215 R185T): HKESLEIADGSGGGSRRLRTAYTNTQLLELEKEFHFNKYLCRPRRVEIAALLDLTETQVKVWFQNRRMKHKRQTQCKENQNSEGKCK
# [18] = molecular target: HOXA2 (Homo sapiens, UniProt O43364 129-215, R185K)
# Chain of HOXA2 (Homo sapiens, UniProt O43364 129-215, R185K) (O43364 129-215 R185K): as the sequence (O43364 129-215 R185T) above, with T57K counted along it
# [19] = molecular target: HOXA2 (Homo sapiens, UniProt O43364 129-215, Y150S)
# Chain of HOXA2 (Homo sapiens, UniProt O43364 129-215, Y150S) (O43364 129-215 Y150S): as the sequence (O43364 129-215 R185T) above, with Y22S, T57R counted along it
# [20] = molecular target: HOXA2 (Homo sapiens, UniProt O43364 129-215)
# Chain of HOXA2 (Homo sapiens, UniProt O43364 129-215) (O43364 129-215): as the sequence (O43364 129-215 R185T) above, with T57R counted along it
# Chain of NKX2-5 (Homo sapiens, UniProt P52952 125-210, R139K) (P52952 125-210 R139K): as the sequence (P52952 125-210) above, with R15K counted along it
sequence,measurement,setting,value
CCGGAGCC,binding signal,[1],"8.82 upbm affinity estimate (log intensity, higher = more binding, comparable within an allelic series)"
same,binding signal,[2],"9.74 upbm affinity estimate (log intensity, higher = more binding, comparable within an allelic series)"
same,binding signal,[3],"9.52 upbm affinity estimate (log intensity, higher = more binding, comparable within an allelic series)"
same,binding signal,[4],"9.71 upbm affinity estimate (log intensity, higher = more binding, comparable within an allelic series)"
same,binding signal,[5],"8.96 upbm affinity estimate (log intensity, higher = more binding, comparable within an allelic series)"
same,binding signal,[6],"9.5 upbm affinity estimate (log intensity, higher = more binding, comparable within an allelic series)"
same,binding signal,[7],"10.4 upbm affinity estimate (log intensity, higher = more binding, comparable within an allelic series)"
same,binding signal,[8],"8.87 upbm affinity estimate (log intensity, higher = more binding, comparable within an allelic series)"
same,binding signal,[9],"8.93 upbm affinity estimate (log intensity, higher = more binding, comparable within an allelic series)"
same,binding signal,[10],"10.4 upbm affinity estimate (log intensity, higher = more binding, comparable within an allelic series)"
ACGGCTGG,binding signal,[1],"8.82 upbm affinity estimate (log intensity, higher = more binding, comparable within an allelic series)"
same,binding signal,[11],"7.57 upbm affinity estimate (log intensity, higher = more binding, comparable within an allelic series)"
same,binding signal,[12],"7.93 upbm affinity estimate (log intensity, higher = more binding, comparable within an allelic series)"
same,binding signal,[8],"8.82 upbm affinity estimate (log intensity, higher = more binding, comparable within an allelic series)"
CACTTATA,binding signal,[1],"13.1 upbm affinity estimate (log intensity, higher = more binding, comparable within an allelic series)"
same,binding signal,[2],"12.6 upbm affinity estimate (log intensity, higher = more binding, comparable within an allelic series)"
same,binding signal,[3],"13 upbm affinity estimate (log intensity, higher = more binding, comparable within an allelic series)"
same,binding signal,[4],"12.5 upbm affinity estimate (log intensity, higher = more binding, comparable within an allelic series)"
same,binding signal,[13],"12.1 upbm affinity estimate (log intensity, higher = more binding, comparable within an allelic series)"
same,binding signal,[14],"13.8 upbm affinity estimate (log intensity, higher = more binding, comparable within an allelic series)"
same,binding signal,[6],"13.2 upbm affinity estimate (log intensity, higher = more binding, comparable within an allelic series)"
same,binding signal,[15],"11.2 upbm affinity estimate (log intensity, higher = more binding, comparable within an allelic series)"
same,binding signal,[7],"12.7 upbm affinity estimate (log intensity, higher = more binding, comparable within an allelic series)"
same,binding signal,[8],"12.8 upbm affinity estimate (log intensity, higher = more binding, comparable within an allelic series)"
same,binding signal,[10],"12.8 upbm affinity estimate (log intensity, higher = more binding, comparable within an allelic series)"
AATAAGTG,binding signal,[1],"12.4 upbm affinity estimate (log intensity, higher = more binding, comparable within an allelic series)"
same,binding signal,[2],"12.4 upbm affinity estimate (log intensity, higher = more binding, comparable within an allelic series)"
same,binding signal,[3],"12.8 upbm affinity estimate (log intensity, higher = more binding, comparable within an allelic series)"
same,binding signal,[4],"12.3 upbm affinity estimate (log intensity, higher = more binding, comparable within an allelic series)"
same,binding signal,[13],"11.8 upbm affinity estimate (log intensity, higher = more binding, comparable within an allelic series)"
same,binding signal,[14],"13.3 upbm affinity estimate (log intensity, higher = more binding, comparable within an allelic series)"
same,binding signal,[6],"12.9 upbm affinity estimate (log intensity, higher = more binding, comparable within an allelic series)"
same,binding signal,[15],"10.7 upbm affinity estimate (log intensity, higher = more binding, comparable within an allelic series)"
same,binding signal,[8],"12.4 upbm affinity estimate (log intensity, higher = more binding, comparable within an allelic series)"
CACTTAGA,binding signal,[1],"12.6 upbm affinity estimate (log intensity, higher = more binding, comparable within an allelic series)"
same,binding signal,[13],"11.7 upbm affinity estimate (log intensity, higher = more binding, comparable within an allelic series)"
same,binding signal,[14],"13.6 upbm affinity estimate (log intensity, higher = more binding, comparable within an allelic series)"
same,binding signal,[15],"10.8 upbm affinity estimate (log intensity, higher = more binding, comparable within an allelic series)"
same,binding signal,[7],"12.6 upbm affinity estimate (log intensity, higher = more binding, comparable within an allelic series)"
same,binding signal,[8],"12.4 upbm affinity estimate (log intensity, higher = more binding, comparable within an allelic series)"
same,binding signal,[10],"12.8 upbm affinity estimate (log intensity, higher = more binding, comparable within an allelic series)"
ACGCGCAG,binding signal,[1],"8.62 upbm affinity estimate (log intensity, higher = more binding, comparable within an allelic series)"
same,binding signal,[16],"9.07 upbm affinity estimate (log intensity, higher = more binding, comparable within an allelic series)"
same,binding signal,[13],"9.46 upbm affinity estimate (log intensity, higher = more binding, comparable within an allelic series)"
same,binding signal,[8],"8.69 upbm affinity estimate (log intensity, higher = more binding, comparable within an allelic series)"
CCGCGTCG,binding signal,[1],"9.03 upbm affinity estimate (log intensity, higher = more binding, comparable within an allelic series)"
same,binding signal,[11],"7.75 upbm affinity estimate (log intensity, higher = more binding, comparable within an allelic series)"
same,binding signal,[12],"7.36 upbm affinity estimate (log intensity, higher = more binding, comparable within an allelic series)"
same,binding signal,[8],"8.95 upbm affinity estimate (log intensity, higher = more binding, comparable within an allelic series)"
CGGGCTCC,binding signal,[1],"8.64 upbm affinity estimate (log intensity, higher = more binding, comparable within an allelic series)"
same,binding signal,[11],"6.66 upbm affinity estimate (log intensity, higher = more binding, comparable within an allelic series)"
same,binding signal,[16],"8.95 upbm affinity estimate (log intensity, higher = more binding, comparable within an allelic series)"
same,binding signal,[5],"8.71 upbm affinity estimate (log intensity, higher = more binding, comparable within an allelic series)"
same,binding signal,[17],"6.41 upbm affinity estimate (log intensity, higher = more binding, comparable within an allelic series)"
same,binding signal,[12],"6.92 upbm affinity estimate (log intensity, higher = more binding, comparable within an allelic series)"
same,binding signal,[14],"9.11 upbm affinity estimate (log intensity, higher = more binding, comparable within an allelic series)"
same,binding signal,[18],"9.88 upbm affinity estimate (log intensity, higher = more binding, comparable within an allelic series)"
same,binding signal,[15],"9.07 upbm affinity estimate (log intensity, higher = more binding, comparable within an allelic series)"
same,binding signal,[19],"10.2 upbm affinity estimate (log intensity, higher = more binding, comparable within an allelic series)"
same,binding signal,[20],"6.39 upbm affinity estimate (log intensity, higher = more binding, comparable within an allelic series)"
same,binding signal,[8],"8.58 upbm affinity estimate (log intensity, higher = more binding, comparable within an allelic series)"
same,binding signal,[9],"8.31 upbm affinity estimate (log intensity, higher = more binding, comparable within an allelic series)"
